LASV entry inh: inhibitors of Lassa virus binding or cell entry; Lassa virus pseudotype entry inhibition, cell reporter; Potency, µM (series often up to 37.9 µM), usual class: inhibitors; 300,000 compounds, 1.2% hits; AID 540256; calls by dose curve; tested in HEK293 cells; also: nearly all actives have a fitted effect of over 50% in size
Vaccinia Venus: inhibitors of vaccinia virus (Venus reporter) | Vaccinia virus Venus reporter expression, fluorescence | Potency, µM (top dose mostly 36.5 µM), hits mostly inhibitors | 330,000 compounds, 0.46% hits | AID 720580; calls by dose curve; tested in A549 cells; also: nearly all actives have a fitted effect of over 30% in size
HCV inhibitor: inhibitors of hepatitis C virus infection; 340,000 compounds, 3.4% hits; Huh7.5.1 HCVcc-Cre infection, luciferase reporter, 44 h; Potency, µM (doses to about 41.8 µM), most hits filed as inhibitors; AID 651820; active = well fitted inhibition curve with a large enough effect; inconclusive = small, poorly fitted or top-dose-only effect, or another doubt; inactive = no such curve, though single readings can be large or run the other way
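Reporter virus HCVcc-Cre (~0.5 moi) infects cells exposed to compound; seeding density 1,000 cells/well with 4 h settling beforehand. Luminescence, 15 sec read, taken 44 h post-infection following a 15 min RT substrate incubation.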
MARV entry inh: Marburg virus entry inhibition | AID 540276 | 300,000 compounds, 1.8% hits | Potency, µM (top dose mostly 37.8 µM), hits mostly inhibitors | Marburg virus pseudotyped entry inhibition, cell reporter; calls by dose curve; tested in HEK293 cells
HCMV inh: inhibitors of human cytomegalovirus; 410,000 compounds, 4.5% hits; AID 1259415; activity change, negative = inhibition, % at 57.5 µM; HFF cells, HCMV-luciferase reporter, 72 h; stronger effect = lower value; in the data active = activity change below about -60%; inconclusive = no clear call, values can overlap the other calls; inactive = above about -39%
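Two compound doses tested in HFFs infected with HCMV-luciferase, MOI 1 PFU/cell, 72 h at 37C. Lysate luminescence read with OneGlo; data normalized against buffer-only and 10uM Salinomycin inhibitor controls.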
VACV mCherry inh: inhibitors of vaccinia virus infection (mCherry reporter signal) | Vaccinia virus mCherry reporter infection, fluorescence | Potency, µM (series often up to 36.5 µM), hits mostly inhibitors | 310,000 compounds, 0.63% hits; calls by dose curve; tested in A549 cells; also: nearly all actives have a fitted effect of over 35% in size
Of the large screens only hits and unclear results are named; the others gave an inactive call. The list is not random: actives were taken first. Their share in the collection is about 7.8%.

CCc1ccc(CNC(=O)c2cc3c(s2)-c2ccccc2OC3)cc1	none (no result: LASV entry inh, HCV inhibitor)
CCn1cc(C(=O)NCc2ccccc2OC)c(=O)c2cc(S(=O)(=O)N3CCCCC3)ccc21	MARV entry inh inconclusive, HCMV inh -77 (no result: HCV inhibitor)
CCOC(=O)N1CCC(NC(=O)C2CCCN(S(=O)(=O)c3ccc4c(c3)oc(=O)n4C)C2)CC1 (configuration not stated)	HCMV inh -63
Cc1oc2ncn(C)c(=O)c2c1C(=O)N(C)c1ccccc1F	LASV entry inh inconclusive (no result: HCV inhibitor, MARV entry inh)
CCC(CO)Oc1cc(NCc2cccc(O)c2)c2ncn(C(C)C)c2c1 (configuration not stated)	HCV inhibitor inconclusive, VACV mCherry inh inconclusive (no result: LASV entry inh, MARV entry inh)
CCOC(=O)C1=CCN(S(=O)(=O)c2ccc(Cl)cc2)C1c1cccc(Cl)c1 (configuration not stated)	none (no result: LASV entry inh, Vaccinia Venus, HCV inhibitor, MARV entry inh, VACV mCherry inh)
CCOc1ccc2[nH]c(C(=O)N/N=C/c3ccc(OC)cc3)cc2c1	LASV entry inh inconclusive, Vaccinia Venus inconclusive, HCV inhibitor inconclusive, MARV entry inh inconclusive, VACV mCherry inh inconclusive
CO/N=C(/COc1ccc(F)cc1)c1ccc(OC)cc1	MARV entry inh inconclusive, HCMV inh -103
COc1ccc(-c2nnc(SCC(=O)Nc3cccc(F)c3)s2)cc1	none (no result: HCV inhibitor, MARV entry inh)
Cc1cc(-c2ccnc(-n3ncc(C(=O)NCC4COCCO4)c3C)n2)c(C)s1 (configuration not stated)	none (no result: LASV entry inh, HCV inhibitor, MARV entry inh, HCMV inh)
COc1ccc2c(c1)O[C@@H](c1ccc3c(c1)OCO3)[C@H](OC(=O)NCCOc1ccccc1)C2=O	none (no result: LASV entry inh, Vaccinia Venus, HCV inhibitor, HCMV inh, VACV mCherry inh)
COc1ccc(CNC(=O)CSCc2cnn(-c3ccccc3)c2-n2cccc2)cc1OC	LASV entry inh inconclusive, Vaccinia Venus inconclusive, MARV entry inh inconclusive, HCMV inh -80, VACV mCherry inh inconclusive (no result: HCV inhibitor)
COc1ccc2c(C)nc(Nc3nc(-c4ccccc4)cc(=O)[nH]3)nc2c1	LASV entry inh 4.6µM, Vaccinia Venus 4µM, HCV inhibitor 5.6µM, MARV entry inh inconclusive, HCMV inh -93, VACV mCherry inh inconclusive
O=C(Nc1ccc2nc(SCC(=O)N3CCc4ccccc43)sc2c1)c1ccc(Cl)cc1	LASV entry inh inconclusive, HCMV inh -93, VACV mCherry inh inconclusive (no result: HCV inhibitor)
COc1ccccc1C(=O)Nc1ccccc1SCc1cc(=O)c2ccccc2[nH]1	VACV mCherry inh inconclusive (no result: HCV inhibitor, MARV entry inh)
COc1ccc(NC(=O)[C@H]2O[C@@H]3OC(C)(C)O[C@@H]3[C@H]3OC(C)(C)O[C@H]32)c(OC)c1	MARV entry inh inconclusive (no result: HCV inhibitor)
CCCCNc1nc(=S)n(-c2ccccc2)c(C)c1C(C)=O	Vaccinia Venus inconclusive, HCV inhibitor inconclusive, MARV entry inh inconclusive, HCMV inh -98.7
C/C=C(\C)C(=O)OC1CC(C)(C)C[C@H]2C3=CC[C@@H]4[C@@]5(C)CCC(O[C@@H]6O[C@@H](C(=O)O)[C@@H](O)C(O[C@@H]7OC[C@H](O)[C@@H](O)[C@@H]7O[C@@H]7OC(CO)C(O)[C@@H](O)[C@@H]7O)C6O[C@@H]6OC(CO)C(O)C(O)C6O)[C@@](C)(CO)[C@@H]5CC[C@]4(C)[C@]3(C)CC(O)[C@@]12CO (some centres not stated)	Vaccinia Venus inconclusive, HCV inhibitor 11µM, HCMV inh inconclusive (no result: LASV entry inh, MARV entry inh)
N#CC1=C(N)Oc2c(ccc3cccnc23)C1c1cccnc1 (configuration not stated)	LASV entry inh inconclusive, HCV inhibitor 3.55µM, MARV entry inh inconclusive, HCMV inh -99.4 (no result: Vaccinia Venus, VACV mCherry inh)
CC(=O)Nc1ccc(NC(=S)NC(=O)c2ccc(-c3ccccc3)cc2)cc1	none (no result: LASV entry inh, Vaccinia Venus, MARV entry inh, VACV mCherry inh)
CCCCn1c(N)c(N(CC(C)C)C(=O)C2CC(=O)N(c3ccc(C)cc3)C2)c(=O)[nH]c1=O (configuration not stated)	HCMV inh -89
CN1CCN(S(=O)(=O)c2cccc(C(=O)Nc3ccccc3N3CCCC3)c2)CC1	none
C=CCOc1ccccc1CNCc1cccnc1	none (no result: Vaccinia Venus, VACV mCherry inh)
Nc1cccc2c1C(=O)N(CCOc1ccccc1F)C2=O	LASV entry inh 2.8µM, MARV entry inh inconclusive
O=C(Nc1cccnc1)c1ccc(S(=O)(=O)c2ccc(Cl)cc2)cc1	LASV entry inh inconclusive, HCV inhibitor inconclusive, MARV entry inh inconclusive, HCMV inh -86.1
COc1cccc(OC)c1OC[C@H](C)CNC[C@@H]1CCCO1	none (no result: LASV entry inh, Vaccinia Venus, HCV inhibitor, HCMV inh, VACV mCherry inh)
O=C(CSc1nccn1Cc1ccc(Cl)cc1)Nc1ccc2c(c1)OCCO2	none (no result: HCV inhibitor, MARV entry inh)
Cc1ccc(-n2nc(CO)c(C(=O)NC(C)CCCc3ccccc3)n2)cc1C (configuration not stated)	LASV entry inh inconclusive, HCMV inh inconclusive (no result: HCV inhibitor)
O=C(NC1CCN(C(=O)NC2CCCCC2)CC1)c1ccco1	MARV entry inh inconclusive, HCMV inh -106.7
CCOc1cccc(C(=O)NC(=S)Nc2ccc(Cl)cc2C(=O)O)c1	HCMV inh -60
CN(CC(=O)Nc1ccc(Cl)cc1)C(=O)c1ccc(N2CCCC2=O)cc1	none (no result: LASV entry inh, Vaccinia Venus, MARV entry inh, VACV mCherry inh)
CCOc1ccc(CCNC(=O)c2cc3cccc4c3n2CCS4)cc1	LASV entry inh inconclusive, HCMV inh inconclusive (no result: HCV inhibitor, MARV entry inh)
